# Source: PubChem BioAssay
# Sampled rows, rich in hits. Any-hit rate of the full collection: about 3.2%.
# HBB splicing – alters splicing of the hemoglobin beta chain; HBB splicing reporter cell assay, activation; EGFP reporter with mutant IVS2-654 intron; response scale: normalised to 500 nM splice-correcting PNA; Potency, µM (highest dose often 46.1 µM), without a hit: at the top dose activation, hits mostly activators; 65,000 compounds, 0.06% hits; note: potency is the fitted concentration of half-maximal effect; 0% is about no effect
#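 Compounds were applied for 2 days to HeLa EGFP-654 cells, 500/well in Optimem with 2% FCS. The reporter's EGFP is disrupted by mis-splicing of beta-globin intron IVS2-654. Readout: summed well GFP fluorescence from 488 nm laser scanning; reference was 500 nM antisense […] 654 PNA.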
# UbGFP stabilizer – ubiquitin-GFP accumulation via proteasome inhibition; Ubiquitin-GFP reporter cells, proteasome inhibition, GFP fluorescence; response scale: untreated = 0%, 10 µM MG-132 = 100%; Potency, µM (doses to about 45.9 µM), inactives show top-dose activation (GFP accumulation), most hits filed as activators; 67,000 tested, under 10 active; AID 526; active = well fitted activation curve with a large enough effect, not every such curve was filed as active; inconclusive = small, poorly fitted or top-dose-only effect, or another doubt; inactive = no such curve, though single readings can be large or run the other way; note: potency is the fitted concentration of half-maximal effect
#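 U2OS cells expressing ubiquitin(G76V)-GFP, seeded overnight in 0.5% FBS medium, then treated 4 hr at 37 C across 46 uM to 2.9 nM. GFP-positive cells counted by laser cytometry (488 ex/515 em); %activity scaled between basal and 10 uM MG-132.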
# GFP derepression – epigenetic GFP locus derepression in mouse cells; mouse C127i GFP locus derepression, cytometry, 30 h; Potency, µM (top dose mostly 46.1 µM), without a hit: at the top dose GFP derepression (activation); 68,000 compounds, 0.09% hits; AID 597; note: % of control where 0% means no effect
#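 Read-out is the number of GFP-positive cells, scored as fluorescent objects 20 to 120 um wide, reflecting derepression of a silenced CMV-GFP reporter in murine C127i cells after 30 h compound exposure at 37 C.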
# Tau filament bind – binders of human tau filaments; P10636; recombinant tau filaments, thioflavin S fluorescence, 15 h; filaments grown with octadecylsulfate alongside compound; Potency, µM (highest dose often 57.1 µM), inactives show at the top dose activity change, negative = inhibition; 71,000 compounds, 2% hits;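 note: potency is the fitted concentration of half-maximal effect; % is set by controls: 0 for no effect and ±100 for the full control effect; actives lower thioflavin S fluorescence by blocking filaments or displacing dye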
# Target sequence (P10636 whole entry, looked up): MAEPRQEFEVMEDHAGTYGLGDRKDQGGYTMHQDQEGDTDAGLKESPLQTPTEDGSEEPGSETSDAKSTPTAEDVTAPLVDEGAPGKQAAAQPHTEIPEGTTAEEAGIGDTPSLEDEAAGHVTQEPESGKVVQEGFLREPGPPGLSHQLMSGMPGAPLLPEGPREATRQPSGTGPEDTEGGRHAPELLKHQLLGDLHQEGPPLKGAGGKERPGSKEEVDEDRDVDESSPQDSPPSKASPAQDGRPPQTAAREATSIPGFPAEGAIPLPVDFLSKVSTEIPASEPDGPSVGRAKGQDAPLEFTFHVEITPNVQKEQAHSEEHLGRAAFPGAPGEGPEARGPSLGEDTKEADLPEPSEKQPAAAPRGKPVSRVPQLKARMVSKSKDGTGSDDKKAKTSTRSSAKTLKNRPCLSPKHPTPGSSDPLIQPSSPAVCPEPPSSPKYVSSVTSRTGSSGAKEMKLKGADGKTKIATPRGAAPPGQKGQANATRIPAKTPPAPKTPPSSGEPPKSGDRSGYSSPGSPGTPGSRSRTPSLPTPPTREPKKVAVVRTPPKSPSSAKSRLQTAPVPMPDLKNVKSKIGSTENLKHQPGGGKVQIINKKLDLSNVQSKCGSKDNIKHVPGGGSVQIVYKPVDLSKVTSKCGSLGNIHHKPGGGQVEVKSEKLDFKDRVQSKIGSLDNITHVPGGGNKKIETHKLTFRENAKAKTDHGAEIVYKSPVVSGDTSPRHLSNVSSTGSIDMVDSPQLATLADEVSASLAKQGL
#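 Quantitative HTS: thioflavine S signal from ODS-induced tau filaments, excited at 450 nm, emission 510 nm. Conditions: 1 uM tau, 30 uM ODS, 15 h at 37 C, pH 7.4.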
# Pol III holo inh – blocks replication by bacterial DNA polymerase III holoenzyme; Potency, µM (top dose mostly 57.1 µM), inactives show at the highest dose activity change, negative = inhibition; 71,000 compounds, 0.25% hits; AID 603; reconstituted DNA polymerase III holoenzyme replication, biochemical; note: potency is the fitted concentration of half-maximal effect; % is set by controls: 0 for no effect and ±100 for the full control effect
#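 Reconstituted *E. coli* holoenzyme (0.35 nM Pol III, 1 nM beta, 154 nM SSB, 2 nM primase) was preincubated with compound for 15 min at RT. Synthesis on 1.4 nM ssM13Gori ran 35 min, then was stopped with PicoGreen/EDTA and read as dsDNA fluorescence.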
# ALOX15 inhib – blocks human 15-lipoxygenase activity. P16050. purified 15hLO-1, xylenol orange hydroperoxide absorbance. Potency, µM (highest dose often 57.1 µM), for inactives: at the top dose activity change, negative = inhibition, usual class: inhibitors. 74,000 compounds, 1.4% hits. AID 887; note: potency is the fitted concentration of half-maximal effect; % is set by controls: 0 for no effect and ±100 for the full control effect; nearly all actives have a fitted effect of over 55% in size
#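 Purified human 15hLO-1 (40 nM) in 25 mM Hepes pH 7.5, 0.01% Triton X-100, preincubated 15 min RT with compound, then 50 uM arachidonic acid for 6 min. Hydroperoxide read by ferrous/xylenol orange, 30 min; 573/405 nm absorbance ratio gave progress.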
# Numbers without * were called inactive; i = inactive; ? = inconclusive; . = no result given; [ ] = remark or other dose. Unless noted, calls come from the whole dose curve; as a rule, active = well fitted curve in the direction sought with a large enough effect; inconclusive = small, poorly fitted or top-dose-only effect, or another doubt; inactive = no such curve, though single readings can be large; an effect the other way counts as inactive or inconclusive.
SMILES,HBB splicing,UbGFP stabilizer,GFP derepression,Tau filament bind,Pol III holo inh,ALOX15 inhib
N#CC1=C2SCN(Cc3ccccc3)CN2C(=O)CC1c1ccc2c(c1)OCO2 (stereo unspecified),1%[0.369 µM],3%,4%,-9%,-8%,13µM*
O=C(O)CNC(=O)c1ccc([N+](=O)[O-])cc1,0%,.,.,5%,-7%,3%
Cc1ccc(NC(=O)CCNS(=O)(=O)c2cccc3nonc23)cc1,0%,8%,4%,-3%,2%,-1%
O=C(Nc1ccccc1)Nc1ccccn1,-2%,5%,6%,-5%,-4%,1%
O=C(CCN1c2ccccc2Sc2ccccc21)OCc1nnc(-c2ccccc2)o1,-2%,-4%,1%,-29%,-9%,?
CCN(CC)CCCNC(=O)c1ccc(-n2c(=O)c(=O)[nH]c3ccccc32)cc1,.,.,.,.,.,0%
CO[C@@H]1COC(=O)[C@@H](CCSC)NC(=O)C/C=C\[C@@H](C)COC(=O)[C@H](C)NC(=O)C/C=C\[C@H]1C,2%[9.22 µM],.,.,.,.,-1%[11.4 µM]
O=C(O)CSc1cc(-c2ccccc2)nc2ccccc12,0%[9.22 µM],-4%[9.17 µM],-3%[9.22 µM],-2%[11.4 µM],8%[11.4 µM],-4%[11.4 µM]
CS[C@]12C(=O)C[C@]3(C)[C@@H](CC[C@@]3(O)C(=O)CO)[C@@H]1CCC1=CC(=O)CC[C@]12C,2%[9.22 µM],4%[9.17 µM],3%[9.22 µM],12%[11.4 µM],-12%[11.4 µM],13%[11.4 µM]
Cc1ccc(-c2cc(C(=O)NCCCn3ccnc3)c3cc(Br)ccc3n2)o1,1%,-2%,-3%,16µM*,-15%,?
CC(C)=CCC/C(C)=C/CO/N=C1/C[C@@H](O)[C@@H](O)[C@@H]2[C@@H]3C(=O)N(C4CCCCC4)C(=O)[C@H]3CC[C@@H]12,1%[9.22 µM],.,.,.,.,-3%[11.4 µM]
N#CCCN1CCN(C(=S)c2ccc(-c3cccc(Cl)c3)o2)CC1,0%[9.22 µM],12%,-8%,4µM*,11%,-14%
COc1cc2c(cc1OC)C(=O)N(C)CC2,.,4%,-2%[9.22 µM],?,-3%,-4%[25.6 µM]
Cc1ccc(-c2cc(C(=O)NC3=NCCS3)c3cc(Br)ccc3n2)o1,-1%,-1%,?,13µM*,-3%,13µM*
Cc1cc(C(C)(C)C)cc(CNC2CCCCC2)c1O,4%[9.22 µM],-6%[9.17 µM],2%[9.22 µM],-21%[11.4 µM],6%[11.4 µM],8%[11.4 µM]
Cc1nc2cncnc2n(Cc2ccccc2Cl)c1=O,?,11%,2%[9.22 µM],16µM*,-3%,12%
COc1cc(NC(=O)c2ccc(Cl)cc2)c(OC)cc1NC(=O)CN1CCOCC1,-2%,-3%,2%,20µM*,-2%,-4%
O=C(O)C1(C(=O)O)CCN(S(=O)(=O)c2ccccc2)CC1,-1%[9.22 µM],2%[9.17 µM],6%[9.22 µM],-3%[11.4 µM],-10%[11.4 µM],3%[11.4 µM]
O=C1c2ccccc2C(=O)N1C[C@]1(C(=O)O)NCCS1(=O)=O,4%[9.22 µM],-6%[9.17 µM],-3%[9.22 µM],-3%[11.4 µM],-6%[11.4 µM],12%[11.4 µM]
O=C(O)c1ccc(N[C@H](c2ccccc2)c2ccc3cccnc3c2O)cc1,0%[9.22 µM],-5%[9.17 µM],0%[9.22 µM],-5%[11.4 µM],-12%[11.4 µM],-27%[11.4 µM]
O=C(CSc1nnc2ccccn12)c1ccc(OC(F)F)cc1OC(F)F,0%[57.5 µM],0%,0%,13µM*,-10%,-43%
CN(C)CCCO[C@H]1[C@H]([C@H](O)CO)O[C@H]2OC(C)(C)O[C@@H]21,2%,3%,-1%,-6%,0%,9%
O=C(O)C1Cc2c([nH]c3ccccc23)C(c2ccc3c(c2)OCO3)N1 (stereo unspecified),-8%,-5%,-1%,112%,0%,13µM*
O=C(CC1N=C2c3ccccc3N=C(SCc3ccc(Cl)cc3)N2C1=O)NCc1ccco1 (stereo unspecified),0%,-7%,0%,-1%,-4%,25µM*
CN1CC[C@H](CN2c3ccccc3Sc3ccccc32)C1,5%[9.22 µM],-6%[9.17 µM],0%[9.22 µM],4µM*,-3%[11.4 µM],5%[11.4 µM]
SMILES,HBB splicing,UbGFP stabilizer,GFP derepression,Tau filament bind,Pol III holo inh,ALOX15 inhib
CN(C)CCC(=O)[C@@]1(O)CC[C@H]2[C@H]3CC=C4C[C@@H](O)CC[C@]4(C)[C@H]3CC[C@]21C,3%[9.22 µM],0%[9.17 µM],?,-1%[11.4 µM],-9%[11.4 µM],13%[11.4 µM]
COc1ccc(Nc2ncccc2C(=O)Nc2ccccc2)cc1,4%,1%,0%,20µM*,-1%,-13%
Cc1ccc2cccc(S(=O)(=O)Nc3ccc4c(c3)OCO4)c2n1,-3%,3%,11%,7.9µM*,-12%,-20%
c1ccc(Nc2ncnc3c2oc2ccccc23)cc1,-1%,2%,0%,24%,-4%,-22%
COc1ccc2ccccc2c1C1CC(=O)N2CN(Cc3ccco3)CSC2=C1C#N (stereo unspecified),0%,12%,.,7.9µM*,-7%,?
CCc1nc(Nc2ccc(N3CCN(C(C)=O)CC3)cc2)c2oc3ccccc3c2n1,-1%[0.369 µM],.,-2%,20µM*,-7%,-24%
COc1ccc(OC)c(N)c1,-2%,4%,0%,13µM*,1%,-6%
CCOC(=O)Cc1csc(SCn2nnc3ccccc3c2=O)n1,1%[1.84 µM],7%,0%,-7%,2%,-7%
Cc1nc(Nc2ccccc2)c2nc(-c3ccccc3)n(CCN3CCOCC3)c2n1,0%,9%,.,14%,-5%,20µM*
CCOC(=O)c1cnc2c(C)c(Cl)ccc2c1N1CCOCC1,-1%,-4%,.,-9%,-2%,6%
O=c1[nH]c(SCc2c(Cl)c(Cl)c(Cl)c(Cl)c2Cl)nc(=S)[nH]1,0%[9.22 µM],6%[9.17 µM],-2%[9.22 µM],10%[11.4 µM],-5%[11.4 µM],-9%[11.4 µM]
CC(=O)OC[C@@H]1O[C@@H](Oc2cc(OC(C)=O)c3c(=O)cc(-c4ccc(OC(C)=O)c(OC(C)=O)c4)oc3c2)[C@H](OC(C)=O)[C@H](OC(C)=O)[C@@H]1OC(C)=O,.,1%,0%[9.22 µM],?,-4%,.
Cc1nc(NCc2ccccc2)c2nc(-c3ccccc3)n(CCCN3CCOCC3)c2n1,-1%,0%,.,32%,4%,?
COc1ccc(Cc2nc(-c3ccc(Br)o3)no2)cc1OC,0%,-6%,.,4%,11%,-14%
O=C(Nc1ccc(N2CCCC2)c(Cl)c1)c1ccco1,0%[0.0738 µM],5%[9.17 µM],-2%,4µM*,-8%[11.4 µM],-24%[11.4 µM]
COc1ccc(Cl)cc1NC(=O)C1CCCN(S(=O)(=O)c2cccc3nonc23)C1 (stereo unspecified),4%[1.84 µM],?,2%,25µM*,8%,-5%
CC(C)N(CCNC(=O)c1ccc(Cc2nc3ccccc3[nH]2)cc1)C(C)C,.,.,.,.,.,4%
COc1cc(N)ccc1Cc1ccc(N)cc1OC,0%,-1%,2%,25µM*,-7%,-2%
CCOC(=O)CCN1CCN(C(=O)c2ccc(-n3c(=O)c(=O)[nH]c4ccccc43)cc2)CC1,.,.,.,.,.,13µM*
O=S(=O)(Nc1ccc(Cl)cc1Cl)c1cc(Cl)ccc1Cl,.,.,.,.,.,-12%
O=C(O)CNC(=O)c1ccc(CO)o1,0%,.,.,3%,0%,8%
C[C@@H](NC(=O)C1(N)CCCC1)C(=O)O,-1%[9.22 µM],-6%[9.17 µM],-2%[9.22 µM],-4%[11.4 µM],-22%[11.4 µM],9%[11.4 µM]
COCCN1C(=O)c2ccccc2C(C(=O)NCC2CCCO2)C1c1c[nH]c2ccccc12 (stereo unspecified),-3%,-8%,-2%,-7%,1%,13%
